PubChem BioAssay AID1362 (SRMLSC, 2008)
About 4,000 (2.1%) of roughly 190,000 compounds were called active. Cut-off read from the data, not from the text of the source: active = inhibition above about 58%; inactive = the rest, inconclusive results apart; tested in S. cerevisiae. For the sample, actives were picked, then their nearest neighbours and some compounds at random.

Assay: growth inhibition of WT strain, primary screen, mitochondrial fusion inhibitor project, WT and mutant strains, chemical genetic (AID 1362)
Conditions: mitochondrial fusion phenotypic screen, at 10 µM
[1] = WT strain, growth inhibition, stronger effect = higher value

Clc1cccc(-c2nc(NCC3CCCO3)c3ccccc3n2)c1 (configuration not stated)
inhibition [1]: 74.2% (active)
inhibition (mutant strain inhibition): 68.9%

CSC(=S)N/N=C/c1c[nH]c2ccccc12
inhibition [1]: 65.8% (active)
inhibition (mutant strain inhibition): 13.3%

COC(=O)c1sc(NC(=O)c2csc3c2CCCC3)nc1C
inhibition [1]: 16.5% (inactive)
inhibition (mutant strain inhibition): 0.86%

O=C(O)CCC(=O)NCc1ccc2[nH]c3c(c2c1)CCCC3
inhibition [1]: 16.4% (inactive)
inhibition (mutant strain inhibition): 10.2%

S=C(NCCc1ccccc1)NCc1ccccc1Cl
inhibition [1]: 62% (active)
inhibition (mutant strain inhibition): 35.9%

O=C(c1ccc(C(F)(F)F)cc1)C1CCCN(C(=O)c2csnn2)C1 (configuration not stated)
inhibition [1]: 7.52% (inactive)
inhibition (mutant strain inhibition): 10.7%

CC[N+]1(CC)CC2=Cc3ccccc3CC2C1 (configuration not stated)
inhibition [1]: 0.67% (inactive)
inhibition (mutant strain inhibition): -6.63%

Oc1cccc(C2c3[nH]c4ccccc4c3CCN2Cc2cnn(-c3ccccc3)c2)c1 (configuration not stated)
inhibition [1]: 59.9% (active)
inhibition (mutant strain inhibition): -4%

Cc1ccccc1NC(=O)NC1(C(=O)N2CCCC2)CCCCC1
inhibition [1]: -9.64% (inactive)
inhibition (mutant strain inhibition): 7.72%

Cc1cccc(NC(=S)Nc2ccc(Cl)c(Cl)c2)c1
inhibition [1]: 83% (active)
inhibition (mutant strain inhibition): 83%

CC(Nc1nc(N2CCOCC2)nc2ccccc12)c1ccccc1 (configuration not stated)
inhibition [1]: 7.41% (inactive)
inhibition (mutant strain inhibition): -4.07%

O=C(c1ccccc1)c1ccc(OCC(O)CN2CCCC2)cc1 (configuration not stated)
inhibition [1]: -8.18% (inactive)
inhibition (mutant strain inhibition): 5.68%

O=C(Nc1ccccc1)Nc1nc2ccccc2s1
inhibition [1]: -5.57% (inactive)
inhibition (mutant strain inhibition): -20.5%

Cc1noc(C)c1CSCC(=O)Nc1nc2ccc(Oc3ccccc3)cc2s1
inhibition [1]: 71.3% (active)
inhibition (mutant strain inhibition): 34.8%

COc1cc(Cl)c(C)cc1NC(=O)CSc1nnc(-c2ccco2)n1CC(C)C
inhibition [1]: 63.4% (active)
inhibition (mutant strain inhibition): 39.5%

O=c1cnnc(Nc2ccccc2F)[nH]1
inhibition [1]: -19.8% (inactive)
inhibition (mutant strain inhibition): -21.4%

O=C(CCCN1C(=O)/C(=C/c2ccccc2)SC1=S)Nc1ccc(O)cc1
inhibition [1]: -11.2% (inactive)
inhibition (mutant strain inhibition): 6.5%

CCCCCNC(=O)c1cccnc1SCC(=O)Nc1ccccc1OC
inhibition [1]: -6.44% (inactive)
inhibition (mutant strain inhibition): -24%

O=C(NCC1COc2ccccc2O1)C1(c2ccccc2)CCCC1 (configuration not stated)
inhibition [1]: 13.2% (inactive)
inhibition (mutant strain inhibition): 3.88%

O=C(NC1CC1)C1CCCN(C(=O)NC2CCCCC2)C1 (configuration not stated)
inhibition [1]: -6.93% (inactive)
inhibition (mutant strain inhibition): -6.42%

CCOC(=O)c1cc(-c2ccc(F)cc2)n(CC(=O)NCc2ccccn2)c1C
inhibition [1]: -1.19% (inactive)
inhibition (mutant strain inhibition): 1.72%

Cc1ccc(CNC(=O)CN2CCN(Cc3ccc(Cl)cc3)C2=O)cc1
inhibition [1]: 4.82% (inactive)
inhibition (mutant strain inhibition): -0.06%

O=C(COC(=O)CNS(=O)(=O)c1ccccc1)NC12CC3CC(CC(C3)C1)C2
inhibition [1]: 4.93% (inactive)
inhibition (mutant strain inhibition): -2.93%

COc1ccccc1CC(=O)Nc1ccc([N+](=O)[O-])cc1OC
inhibition [1]: -6.53% (inactive)
inhibition (mutant strain inhibition): -1.24%

COc1cc(/C=C/C(=O)OCC(=O)NC(=O)NCc2ccccc2)ccc1OCC#N
inhibition [1]: 6.54% (inactive)
inhibition (mutant strain inhibition): 3.13%

CCC(C)(C)n1nnnc1C(c1cccs1)N1CCN(Cc2ccccc2)CC1 (configuration not stated)
inhibition [1]: 10.3% (inactive)
inhibition (mutant strain inhibition): 21.9%

CCOC(=O)C1=C(c2ccc(OC)cc2)C(=O)c2ccccc2C1=O
inhibition [1]: 68.3% (active)
inhibition (mutant strain inhibition): 20.7%

Cc1ccc(S(=O)(=O)N(C)CC(=O)OCC(=O)N2CC(=O)Nc3ccccc32)cc1
inhibition [1]: -2.48% (inactive)
inhibition (mutant strain inhibition): -6.41%

CC(C)C(c1nnnn1C(C)(C)C)N1CCN(Cc2cccnc2)CC1 (configuration not stated)
inhibition [1]: -10.2% (inactive)
inhibition (mutant strain inhibition): 0.92%

Cc1ccc(OCC(=O)N/N=C\c2ccco2)c(C)c1
inhibition [1]: 8.35% (inactive)
inhibition (mutant strain inhibition): 16.3%

CCCOc1ccc(N/C=C/C(=O)C(C)(C)C)cc1
inhibition [1]: -11.3% (inactive)
inhibition (mutant strain inhibition): -8.28%

Cc1ccc(NC(=S)N/N=C2/CCCc3c(C)cc(C)cc32)cc1
inhibition [1]: 23.1% (inactive)
inhibition (mutant strain inhibition): 23.1%

CC(C)(C)NC(=O)CN1CCC(NC(=O)C23CC4CC(CC(C4)C2)C3)CC1
inhibition [1]: -5.35% (inactive)
inhibition (mutant strain inhibition): -4.48%

O=C(Nc1ccc(Cl)cn1)Nc1cccs1
inhibition [1]: 8.8% (inactive)
inhibition (mutant strain inhibition): 18.2%

Cc1ccccc1NC(=S)N(CCCN1CCOCC1)Cc1cccs1
inhibition [1]: 20.9% (inactive)
inhibition (mutant strain inhibition): -3.99%

CCCNC(=O)Nc1ccccc1C(=O)Nc1ccc(OC)cc1
inhibition [1]: -0.69% (inactive)
inhibition (mutant strain inhibition): -0.17%

CC(C)Oc1ccc(CCc2n[nH]c(=S)n2Cc2ccccc2)cc1
inhibition [1]: 13.3% (inactive)
inhibition (mutant strain inhibition): 0.86%

CC(=O)c1ccc(Oc2cc(C)nc(-n3nc(C)cc3C)n2)cc1
inhibition [1]: -3.85% (inactive)
inhibition (mutant strain inhibition): 8.66%

CCOC(=O)c1c(C)[nH]c2c1-c1ccccc1C(=O)C2=O
inhibition [1]: 46.9% (inactive)
inhibition (mutant strain inhibition): 15%

O=C(c1ccc(-c2ccccc2)cc1)C1CCCN(C(=O)c2cncs2)C1 (configuration not stated)
inhibition [1]: -57.9% (inactive)
inhibition (mutant strain inhibition): 9.01%

S=C(NCc1ccco1)Nc1ccc2c(c1)OCCO2
inhibition [1]: -2.47% (inactive)
inhibition (mutant strain inhibition): 9.66%

O=C(Nc1ccccc1Cl)/C(Cl)=C(\Cl)S(=O)c1ccccc1 (configuration not stated)
inhibition [1]: 95.8% (active)
inhibition (mutant strain inhibition): 92.8%

CCCc1cc(-c2nc(-c3ccc(C)cc3)cs2)ccn1
inhibition [1]: 77.9% (active)
inhibition (mutant strain inhibition): 50.8%

Fc1ccccc1C(c1nnnn1Cc1ccc2c(c1)OCO2)N1CCN(Cc2ccccc2)CC1 (configuration not stated)
inhibition [1]: 15.4% (inactive)
inhibition (mutant strain inhibition): 18.9%

Cc1nc2ccccc2nc(C)c1=NOCc1ccc(Cl)cc1Cl
inhibition [1]: 67.9% (active)
inhibition (mutant strain inhibition): 2.92%

Cc1c(Cl)cccc1NC(=O)CC1SC(=NCC2CCCO2)NC1=O (configuration not stated)
inhibition [1]: -15.1% (inactive)
inhibition (mutant strain inhibition): 19%

Cc1cccc(C(=O)NCC(=O)OCC(=O)N2CC3(C)CC2CC(C)(C)C3)c1 (configuration not stated)
inhibition [1]: -4.43% (inactive)
inhibition (mutant strain inhibition): 5.06%

O=[N+]([O-])c1ccc(Sc2n[nH]c(-c3ccco3)n2)nc1
inhibition [1]: -3.94% (inactive)
inhibition (mutant strain inhibition): -1.1%

O=C(NC(=S)Nc1cccc(-c2ccc(CO)o2)c1)c1cccs1
inhibition [1]: 6.13% (inactive)
inhibition (mutant strain inhibition): 12.3%

CCOC(=O)c1cc2cc(-c3c(C(=O)OCC)oc4cc(O)cc(O)c4c3=O)ccc2o1
inhibition [1]: -4.08% (inactive)
inhibition (mutant strain inhibition): -39.7%

Cc1ccc(NC(=O)CN(C)Cc2ccc(F)cc2)c([N+](=O)[O-])c1
inhibition [1]: 22% (inactive)
inhibition (mutant strain inhibition): 0.15%

COc1ccc(Cc2n[nH]c(=S)n2NC(=O)Nc2ccc(C)cc2)cc1
inhibition [1]: -24.4% (inactive)
inhibition (mutant strain inhibition): 1.23%

S=C(NCCc1ccccc1)N1CCCCC1
inhibition [1]: 8.05% (inactive)
inhibition (mutant strain inhibition): 12.7%

Cc1nc2ccccc2cc1C(=O)N/N=C/c1ccc([N+](=O)[O-])cc1
inhibition [1]: 65.1% (active)
inhibition (mutant strain inhibition): 20.7%

COCCCNC(=O)Cn1c(=O)n(Cc2ccccc2Cl)c(=O)c2cc(OC)c(OC)cc21
inhibition [1]: -6.28% (inactive)
inhibition (mutant strain inhibition): 4.75%

CC(=O)Nc1ccccc1OC(C)C(=O)N1CCC(C)CC1 (configuration not stated)
inhibition [1]: -7.46% (inactive)
inhibition (mutant strain inhibition): 7.56%

CSc1ccc(C(=O)C2CCCN(C(=O)c3ccc(C)nc3)C2)cc1 (configuration not stated)
inhibition [1]: 0.28% (inactive)
inhibition (mutant strain inhibition): -10.8%

O=C(O)CCC(=O)N(Cc1ccco1)c1nc(-c2ccccc2)cs1
inhibition [1]: -21.3% (inactive)
inhibition (mutant strain inhibition): 4.1%

COCCNC(=S)Nc1cc(S(=O)(=O)N2CCOCC2)ccc1N1CCCCC1
inhibition [1]: 22% (inactive)
inhibition (mutant strain inhibition): 22.7%

CC(=O)Nc1cc(C(=O)O)ccc1S(=O)(=O)c1ccc(Cl)cc1
inhibition [1]: 8.84% (inactive)
inhibition (mutant strain inhibition): 41.8%

N/C(=N\OC(=O)CCCC(=O)O)c1ncc(C(F)(F)F)cc1Cl
inhibition [1]: 9.89% (inactive)
inhibition (mutant strain inhibition): 9.98%

CC(C)(C)Cc1nnc(NC(=O)c2cc(-c3ccccc3)nc3ccccc23)s1
inhibition [1]: 34.7% (inactive)
inhibition (mutant strain inhibition): 9.7%

Cc1ccc(-n2c(SCC(=O)Nc3ncc(Cl)cc3Cl)nc3ccccc32)cc1
inhibition [1]: 74.2% (active)
inhibition (mutant strain inhibition): 43.6%

C=CCNC(=O)COC(=O)CNC(=O)c1cc(Cl)cc([N+](=O)[O-])c1
inhibition [1]: -6.93% (inactive)
inhibition (mutant strain inhibition): 10.8%

Cc1cccc(N=C2NN=C(c3c[nH]c4ccccc34)CS2)c1
inhibition [1]: 13.8% (inactive)
inhibition (mutant strain inhibition): -10.5%

CN(C)CCSc1nc(N)c2c3c(sc2n1)COC(C)(C)C3
inhibition [1]: -20.9% (inactive)
inhibition (mutant strain inhibition): -1.39%

Cc1cc(C)c2[nH]c(=O)c(CN(Cc3ccccc3)C(=S)NCCCN(C)C)cc2c1
inhibition [1]: -2.4% (inactive)
inhibition (mutant strain inhibition): 16.4%

Cc1ccc(-n2nc3cc(Cl)c(NC(=O)c4ccco4)cc3n2)cc1
inhibition [1]: 16.1% (inactive)
inhibition (mutant strain inhibition): -7.45%

O=C(Nc1ccc(Cl)cc1)c1ccsn1
inhibition [1]: 12.9% (inactive)
inhibition (mutant strain inhibition): 28%

CC(C)c1ccc(N2CCN(C(=O)c3ccccc3NC(=O)/C=C(\C(=O)O)c3ccccc3)CC2)cc1
inhibition [1]: 71% (active)
inhibition (mutant strain inhibition): 37.8%

Cc1ccc2cc(C#N)c(NCCNC(=S)NCCCN3CCOCC3)nc2c1
inhibition [1]: 10.9% (inactive)
inhibition (mutant strain inhibition): 3.33%

COc1cc(NC(=O)c2cccnc2SC)cc(OC)c1
inhibition [1]: -8.4% (inactive)
inhibition (mutant strain inhibition): -8.46%

COCCCNC(=S)N(Cc1ccccc1)Cc1ccc(F)cc1
inhibition [1]: 31.2% (inactive)
inhibition (mutant strain inhibition): 41.6%

Cc1c(NC(=S)NCc2ccc(F)cc2)cccc1[N+](=O)[O-]
inhibition [1]: 5.62% (inactive)
inhibition (mutant strain inhibition): 3.03%

COc1cccc(-c2cnc(OC(C)(C)C)nc2OC(C)(C)C)c1
inhibition [1]: 84.1% (active)
inhibition (mutant strain inhibition): 27.8%

Cc1nnc(SCC(=O)N2CCc3ccccc3C2)s1
inhibition [1]: 3.58% (inactive)
inhibition (mutant strain inhibition): -9.75%

CC(C)CC(CO)N1CCN(C(=O)c2ccc(Cl)cc2Cl)CCC1=O (configuration not stated)
inhibition [1]: -10.3% (inactive)
inhibition (mutant strain inhibition): 1.82%

O=C(Nc1nnc(SCc2ccc(Cl)cc2Cl)s1)C1COc2ccccc2O1 (configuration not stated)
inhibition [1]: 56.1% (inactive)
inhibition (mutant strain inhibition): 17.9%

CCN1CCN(CCNC(=O)c2ccc(/C=C3/Sc4ccccc4N(Cc4cccc(C)c4)C3=O)cc2)CC1
inhibition [1]: 83.7% (active)
inhibition (mutant strain inhibition): 59.2%

COC(=O)C1=C(C)NC(=O)/C1=C/c1ccc(CNS(=O)(=O)c2ccc(C)cc2)o1
inhibition [1]: -8.5% (inactive)
inhibition (mutant strain inhibition): 0.18%

COCCn1c(Cc2cccn2C)nnc1SCC(=O)Nc1nccs1
inhibition [1]: 1.47% (inactive)
inhibition (mutant strain inhibition): 4.94%

CC1CCN(c2ccc([N+](=O)[O-])cc2C(N)=O)CC1
inhibition [1]: 3.04% (inactive)
inhibition (mutant strain inhibition): -16.1%

COc1ccc(Cl)cc1NC(=O)C(C)N1CCc2ccccc21 (configuration not stated)
inhibition [1]: 54% (inactive)
inhibition (mutant strain inhibition): 18.4%

CCC(=O)c1ccc(OCC(O)Cn2nc(C)c(C(C)=O)c2C)cc1 (configuration not stated)
inhibition [1]: -6.24% (inactive)
inhibition (mutant strain inhibition): -0.7%

CCC(C)(C)c1ccc(OCC(=O)N(C)C)c(C(C)(C)CC)c1
inhibition [1]: 79.9% (active)
inhibition (mutant strain inhibition): 14.1%

CCC(=O)Nc1cc(C(F)(F)F)ccc1N1CCCC1
inhibition [1]: -15.6% (inactive)
inhibition (mutant strain inhibition): 12.5%
